36 molecules from PubChem BioAssay (NCATS) can be followed below.

Common to all, as to test: Confirmatory Screen for Target Class Profiling of Small Molecule Inhibitors of Methyltransferases (AID 1745852); on activity change, negative = inhibition: on the % scale 0 is the no-effect control and ±100 the full control effect
The target of assay [1] is Catechol O-methyltransferase (Homo sapiens) (UniProt P21964). As to conditions: MTase-Glo luminescence, SAH detection, recombinant enzyme; measured here: COMT max response; stronger effect = lower value.
Assay [2] has as its target Guanidinoacetate N-methyltransferase (Homo sapiens) (UniProt Q14353). As to conditions: activity change, negative = inhibition: at 57.3 µM (top of the series) unless noted.
Assay [3] addresses Nicotinamide N-methyltransferase (Homo sapiens) (UniProt P40261). As to conditions: MTase-Glo luminescence, SAH detection, recombinant enzyme; measured here: NNMT max response; stronger effect = lower value.
In assay [4] the target is Phenylethanolamine N-methyltransferase (Homo sapiens) (UniProt P11086). The note with it: MTase-Glo luminescence, SAH detection, recombinant enzyme; measured here: PNMT max response; stronger effect = lower value.

Activity calls are given as the source filed them. The call rests on the fitted dose curve.
Potency means the concentration at half of the fitted maximal effect.

Nicotinamide N-methyltransferase (Homo sapiens), sequence (P40261 whole entry, looked up): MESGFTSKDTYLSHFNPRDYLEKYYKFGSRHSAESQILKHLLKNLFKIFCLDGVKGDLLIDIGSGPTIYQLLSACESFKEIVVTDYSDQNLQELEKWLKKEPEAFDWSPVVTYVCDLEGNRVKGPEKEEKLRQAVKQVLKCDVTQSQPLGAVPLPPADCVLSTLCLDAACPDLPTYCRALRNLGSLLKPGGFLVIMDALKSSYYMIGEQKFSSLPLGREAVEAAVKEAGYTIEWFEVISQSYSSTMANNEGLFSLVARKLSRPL
Phenylethanolamine N-methyltransferase (Homo sapiens), sequence (P11086 whole entry, looked up): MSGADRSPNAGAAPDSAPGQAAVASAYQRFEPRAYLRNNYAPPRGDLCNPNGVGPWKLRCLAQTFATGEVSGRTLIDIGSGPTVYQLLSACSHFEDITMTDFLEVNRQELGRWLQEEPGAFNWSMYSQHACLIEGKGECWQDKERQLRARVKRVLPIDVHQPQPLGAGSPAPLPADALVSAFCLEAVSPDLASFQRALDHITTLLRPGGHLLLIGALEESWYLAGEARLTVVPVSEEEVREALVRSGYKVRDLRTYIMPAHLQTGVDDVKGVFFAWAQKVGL
Catechol O-methyltransferase (Homo sapiens), sequence (P21964 whole entry, looked up): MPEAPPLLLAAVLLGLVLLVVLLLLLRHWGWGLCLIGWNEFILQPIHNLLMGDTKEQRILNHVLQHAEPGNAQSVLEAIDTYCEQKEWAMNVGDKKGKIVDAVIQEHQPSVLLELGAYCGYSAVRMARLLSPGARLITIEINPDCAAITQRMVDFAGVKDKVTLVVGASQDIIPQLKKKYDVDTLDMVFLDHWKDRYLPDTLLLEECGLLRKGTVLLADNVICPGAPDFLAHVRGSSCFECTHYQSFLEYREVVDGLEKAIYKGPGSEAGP

As for `CCc1cc2c(cc3n2CC(C)(C(=O)NC2CCC(C)CC2)N(C(C)CCc2ccco2)C3=O)s1` (centres undefined), the activity in assay [1] is -10.7%; in assay [3], -6.06%; in assay [4], -12.3%. The activity change, negative = inhibition in assay [2] was -18.6%.

For the molecule `Cc1ccc(Cn2c(=O)c3ccccc3n3c(CCC(=O)N4CCC(N5CCCCC5)CC4)nnc23)cc1`, the activity in assay [1] was -6.25%; in assay [3], -14.2%; in assay [4], -2.33%. The activity change, negative = inhibition in assay [2] is -4.42%.

With `COc1ccc(CN2CCCC(COc3ccccc3C(=O)NC3CC3)C2)c(OC)c1` (centres undefined), the values for the activity in assay [1], in assay [3] and in assay [4] were 4.91%, 1.02% and 1.19%, respectively. Further, in assay [2], the activity change, negative = inhibition is 4.18%.

Consider `O=C(CCc1ccccc1)N1CCNc2cnc(Nc3cccnc3)nc2C1`, for which the activity is -28.2% in assay [1], -21.6% in assay [3] and -41.2% in assay [4]. In addition, the activity change, negative = inhibition in assay [2] was -16.6% [at 85.7 µM].

On to `C[C@H]1CN(C(=O)Nc2ccc(F)cc2F)C[C@@H]1c1nc(-c2ccccc2)no1`, for which the figures for the activity in assay [1], in assay [3] and in assay [4] were 6.81%, -92.4% and 9.33%, respectively. Moreover, the Potency in assay [2] was 0.769 µM (active).

On to `COc1cccc(CN2C(=O)c3nc4ccccc4n3CC2(C)C(=O)NC2CCC(C)CC2)c1` (centres undefined), for which the activity in assay [1] is -5%; in assay [3], -42.5%; in assay [4] it was -8.56%. The activity change, negative = inhibition in assay [2] came to 0.902%.

For `c1ccc(CCN2CCNc3cc(NCc4cccnc4)ncc3C2)cc1`, the activity in assay [1] is 2.5%; in assay [3], -5.35%; in assay [4] it was -6.38%. Further, the activity change, negative = inhibition in assay [2] worked out at 1.95% [at 85.7 µM].

Turning to `CC1CCCCN1CCNC(=O)Cn1ccc2cc(S(=O)(=O)N3CCCCC3)ccc21` (centres undefined), the activity in assay [1] was 0.614%; in assay [3], -0.249%; in assay [4], -1.89%. The activity change, negative = inhibition in assay [2] stood at 0%.

As to `CC1CC(C)CN(S(=O)(=O)c2ccc3c(c2)oc(=O)n3CC(=O)Nc2cccc(F)c2)C1` (centres undefined), the results for the activity in assay [1], in assay [3] and in assay [4] were 1.38%, -0.567% and -52.9%, respectively. Also, in assay [2], the activity change, negative = inhibition is 0%.

For the molecule `O=C(c1ccc2c(=O)nc3c(-c4ccc(Cl)cc4)n[nH]n3c2c1)N1CCN(Cc2ccccc2)CC1`, the activity in assay [1] is -8.28%; in assay [3], -22.4%; in assay [4], -11.1%. Moreover, the activity change, negative = inhibition in assay [2] amounted to 1.01%.

In the case of `CCN(CC)CCNC(=O)CCc1nnc2n(Cc3ccccc3Cl)c(=O)c3ccccc3n12`, the figures for the activity in assay [1], in assay [3] and in assay [4] were -5.86%, -14.7% and 2.62%, respectively. Besides, in assay [2], the activity change, negative = inhibition was -1.02%.

Regarding `O=C(Nc1ccc2c(N3CCCCC3)ncnc2c1)c1ccccc1C(F)(F)F`, the activity in assay [1] is -15.7%; in assay [3] it was -10.2%; in assay [4] it was -19.5%. Besides, in assay [2], the activity change, negative = inhibition is -6.31%.

In the case of `Cc1cnccc1NCCn1ccnc1-c1cc2n(n1)CCCNC2`, the activity in assay [1] is -0.636%; in assay [3] it was 0.35%; in assay [4] it was 0.494%. Further, the activity change, negative = inhibition in assay [2] turned out to be 2.5%.

As for `COCc1cc(NCCCNc2cccnc2)ncn1`, the figures for the activity in assay [1], in assay [3] and in assay [4] were -19.2%, -14.1% and -21%, respectively. For the same molecule, in assay [2], the activity change, negative = inhibition is -12.2%.

On to `O=C(CC1CCCC1)N1CCC(Nc2cccnc2)C1` (centres undefined), for which the activity in assay [1] is -11%; in assay [3], -14.6%; in assay [4] it was -7.86%. Further, the activity change, negative = inhibition in assay [2] is -10.5%.

Regarding `COc1ccc(CN2C(=O)c3cc4sccc4n3CC2(C)C(=O)NC2CCC(C)CC2)cc1OC` (centres undefined), the activity is -5.8% in assay [1], -79.1% in assay [3] and -7.08% in assay [4]. Further, in assay [2], the activity change, negative = inhibition stood at 0.162%.

As for `COc1cccc([S+](=O)([O-])N2CCC3(C2)N=C(c2cccnc2)C(=O)N3)c1` (centres undefined), the activity was -6.05% in assay [1], -8.17% in assay [3] and -16.9% in assay [4]. Moreover, the activity change, negative = inhibition in assay [2] is -6.21%.

Turning to `Cc1ccc(Cn2c(=O)c3ccccc3n3c(CCC(=O)NCCCN4CCN(C)CC4)nnc23)cc1`, the activity in assay [1] was -2.75%; in assay [3], -12.5%; in assay [4] it was 3.42%. The activity change, negative = inhibition in assay [2] is -1.36%.

Consider `CC1CCN(CCCNC(=O)CCc2nnc3n(Cc4ccc(F)cc4)c(=O)c4ccccc4n23)CC1`, for which the values for the activity in assay [1], in assay [3] and in assay [4] were -10.3%, -14.9% and -5.49%, respectively. In assay [2], the activity change, negative = inhibition was -2.12%.

Regarding `CCNc1ncc(CN2CCN(c3ccncc3)CC2)cn1`, the activity in assay [1] is 4.09%; in assay [3] it was -0.695%; in assay [4] it was 1.91%. The activity change, negative = inhibition in assay [2] is 1.98%.

Consider `COc1ccc(CCNc2nc3c(-c4cccc(F)c4)nnn3c3ccccc23)cc1OC`, for which the activity in assay [1] was -7.47%; in assay [3], -5.65%; in assay [4] it was -3.23%. Further, the activity change, negative = inhibition in assay [2] is -8.63%.

Take `CN1CCCC2(C1)CN(C)c1ccc(C(=O)NCC3CCCCC3)cc12` (centres undefined): the activity in assay [1] is 1.14%; in assay [3], -10.6%; in assay [4] it was -0.542%. Besides, the activity change, negative = inhibition in assay [2] was -0.167% [at 85.7 µM].

With `O=C(Cn1c(=O)oc2cc(S(=O)(=O)N3CCCC3)ccc21)NCCC1=CCCCC1`, the activity in assay [1] was -0.904%; in assay [3] it was 1.35%; in assay [4] it was -61.9%. The activity change, negative = inhibition in assay [2] was 0.588%.

Regarding `c1ccc(-c2cc3c(cn2)NCCN(Cc2ccccn2)C3)cc1`, the figures for the activity in assay [1], in assay [3] and in assay [4] were 1.39%, -8.79% and -1.82%, respectively. Also, the activity change, negative = inhibition in assay [2] was determined as 3.72% [at 85.7 µM].

In the case of `O=C1c2ccccc2C(=O)c2cc(S(=O)(=O)Nc3ccc(Br)cc3)ccc21`, the activity is 0.0189% in assay [1], -13.8% in assay [3] and -18.5% in assay [4]. In assay [2], the activity change, negative = inhibition was -0.0818%.

For `Cc1noc2c(N3CCOCC3)cc(-c3cccs3)nc12`, the activity in assay [1] is -4.75%; in assay [3], -22.1%; in assay [4], -11.9%. In assay [2], the activity change, negative = inhibition worked out at 2.07% [at 85.7 µM].

Take `Cc1ccc(S(=O)(=O)c2nnn3c2nc(N2CCC(N4CCCCC4)CC2)c2ccccc23)cc1C`: the activity is -1.85% in assay [1], -9.07% in assay [3] and -3.83% in assay [4]. Further, the activity change, negative = inhibition in assay [2] was 0%.

Turning to `CCOC(=O)c1ccc(NC(=O)Cn2c(=O)oc3cc(S(=O)(=O)N4CCCC4)ccc32)cc1`, the results for the activity in assay [1], in assay [3] and in assay [4] were -7.51%, -9.52% and -37.8%, respectively. Moreover, the activity change, negative = inhibition in assay [2] was -4.51%.

In the case of `CN(C)CCNC(=O)c1ccnc(-c2nnc3ccc(N(C)c4ccccc4)nn23)c1`, the values for the activity in assay [1], in assay [3] and in assay [4] were -5.96%, -14.4% and -6.46%, respectively. Also, the activity change, negative = inhibition in assay [2] is -11.8% [at 85.7 µM].

As to `COc1ncccc1-c1nccn2c(C3CN(Cc4ccccc4O)C3)ncc12`, the activity in assay [1] was 2.23%; in assay [3], 7.78%; in assay [4] it was 3.8%. The activity change, negative = inhibition in assay [2] amounted to 2.06% [at 85.7 µM].

Regarding `CCCCN1C(=O)c2cc(C(=O)NCc3ccc(OC)cc3OC)nn2CC1(C)C(=O)NC1CCCC1` (centres undefined), the activity in assay [1] is 0.43%; in assay [3], -36.8%; in assay [4], -3.65%. In assay [2], the activity change, negative = inhibition was found to be 0%.

For `O=C(Nc1ccc(F)c(Cl)c1)N1CCn2cccc2C1Cc1ccccc1` (centres undefined), the activity in assay [1] is -2.26%; in assay [3] it was -5.36%; in assay [4], -6.59%. The activity change, negative = inhibition in assay [2] is 1.87%.

For `Cn1cnc(CN2CCNc3cc(Nc4ccccc4)ncc3C2)c1`, the figures for the activity in assay [1], in assay [3] and in assay [4] were 7.14%, 4.88% and -5.41%, respectively. Also, the activity change, negative = inhibition in assay [2] worked out at 2.31% [at 85.7 µM].

Consider `O=C(O)c1ccc(Nc2nc3ccccc3n3cnnc23)cc1`, for which the results for the activity in assay [1], in assay [3] and in assay [4] were -82.3%, -79.6% and -46%, respectively. Also, the Potency in assay [2] was 19.3 µM (active).

With `COc1ccc(S(=O)(=O)N2CCC(n3c(=O)[nH]c4ccccc43)CC2)cc1`, the activity in assay [1] was -23.2%; in assay [3], -15.3%; in assay [4], -23.9%. Besides, the activity change, negative = inhibition in assay [2] is -12%.

Consider `Cn1cc(-c2cc3c(ccn3Cc3ccncc3)c(N3CCOCC3)n2)cn1`, for which the activity was -2.2% in assay [1], -4.04% in assay [3] and -7.43% in assay [4]. Further, the activity change, negative = inhibition in assay [2] is -2.92% [at 85.7 µM].
